Measured values taken from PubChem BioAssay (NCATS).
Results filed as inconclusive are left out. Values without a mark were called inactive. The source made the active and inactive calls. Calls follow the shape of the dose curve; as a rule, active = well fitted inhibition curve with a large enough effect; inconclusive = small, poorly fitted or top-dose-only effect; inactive = no such curve, though single readings can be large or run the other way.

Test system: Zika virus NS2B-NS3 protease (unlinked complex)
Assay: Primary screen GU Rhodamine qHTS for Zika virus inhibitors: Unlinked NS2B-NS3 protease assay (AID 1347159); also: nearly all actives have a fitted effect of over 60% in size
Conditions: Recombinant ZIKV NS2B-NS3 protease, Rhodamine110 substrate fluorescence; series mostly up to 107 µM; activity change, negative = inhibition: at the top concentration
Method in brief: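 Percent inhibition derives from the 15-min fluorescence change (ex 480, em 540 nm), normalized to no-enzyme and no-inhibitor wells. Reactions contained 25 nM NS2B-NS3 complex and 1.5 microM substrate in 10 mM Tris-HCl pH 8.0.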
% is scaled to controls: 0 for no effect and ±100 for the full control effect; potency is read from the fitted curve at half-maximal effect.

Row | Structure (SMILES) | activity change, negative = inhibition | Potency
1 | CCC(C)C(=O)O[C@H]1CCC=C2C=C[C@H](C)[C@H](CC[C@@H](O)C[C@@H](O)CC(=O)O)[C@H]21 (some centres undefined) | 23% [at 57.1 µM] | 
2 | O=C(Nc1ccc(-c2ccncc2)cc1)N[C@H](CO)c1ccccc1 | 17.5% | 
3 | Cn1nnc(-c2ccc(-c3ccc(N4C[C@H](CO)OC4=O)cc3F)cn2)n1 | 2.98% | 
4 | CC1(C)CCC[C@]2(C)[C@H]3CC(=O)O[C@]3(C)CC[C@@H]12 | 0% | 
5 | C[C@@H]1O[C@@H](O[C@H]2[C@H](O)[C@@H](O[C@@H]3O[C@H](CO)[C@@H](O)[C@H](O[C@@H]4O[C@H](CO)[C@@H](O)[C@H](O)[C@H]4O)[C@H]3O)[C@H](O[C@H]3CC[C@@]4(C)C(=CC[C@@H]5C4CC[C@@]4(C)C5C[C@@H]5OC6(CC[C@@](C)(CO[C@@H]7O[C@H](CO)[C@@H](O)[C@H](O)[C@H]7O)O6)[C@@H](C)[C@@H]54)C3)O[C@@H]2CO)[C@H](O)[C@H](O)[C@H]1OC1OC(CO)C(O)C(O)C1O (some centres undefined) | -17.5% [at 19.1 µM] | 
6 | CC1(C)CC[C@]23CO[C@@]4(CCC5[C@@]6(C)CC[C@H](O[C@@H]7OC[C@H](O[C@@H]8O[C@H](CO)[C@@H](O)[C@H](O)[C@H]8O)[C@H](O)[C@H]7O[C@@H]7O[C@H](CO)[C@@H](O[C@@H]8O[C@H](CO)[C@@H](O)[C@H](O)[C@H]8O)[C@H](O)[C@H]7O)[C@@](C)(CO)C6CC[C@@]5(C)[C@]4(C)C[C@H]2OC2OCC(O)C(O)C2O)C3C1 (some centres undefined) | 15.7% [at 19.1 µM] | 
7 | CCCC(=O)O[C@@H]1[C@@H]2[C@@H](OC(C)=O)[C@]3(C)C(=O)[C@H]4[C@@H](OC(C)=O)C(C)(C)C[C@H]4[C@]3(C)C(=O)[C@@]2(OC(C)=O)C[C@@H]1C | -10.8% [at 57.1 µM] | 
8 | O=C(O)CCCCCC[C@H]1C(=O)NC(=O)N1CC[C@@H](O)C1CCCCC1 | -21.7% | 
9 | CC(C)N(CCCCOCC(=O)NS(C)(=O)=O)c1cnc(-c2ccccc2)c(-c2ccccc2)n1 |  | 7.94 µM (active)
10 | CNC(=S)NS(=O)(=O)c1cc(CCNC(=O)c2cc(Cl)ccc2OC)ccc1OC | -13.7% | 
11 | O=C1NC(Cc2c[nH]c3ccccc23)C(=O)NC1Cc1cnc[nH]1 (centres undefined) | 1.42% | 
12 | C[C@@H]1C[C@@H](O)[C@@]23CO[C@@H](O)[C@@H]2CCC[C@@H]3[C@@]12C[C@@H](c1ccoc1)OC2=O | 5.38% | 
13 | OC[C@@]1(O)CO[C@@H](OC[C@H]2O[C@@H](Oc3c[nH]c4ccccc34)[C@H](O)[C@@H](O)[C@@H]2O)[C@@H]1O | 7.31% [at 57.1 µM] | 
14 | CC(C)C[C@H](CC(=O)NO)C(=O)N[C@@H](Cc1ccc2ccccc2c1)C(=O)N[C@@H](C)C(=O)NCCN | 48.8% | 
15 | CCOc1cc(N2CCC(O)CC2)ccc1Nc1ncc2c(n1)N(C1CCCC1)CCC(=O)N2C | -10% | 
16 | O=C1OCC(c2ccccc2)=C1Cc1ccccc1 | 11.9% | 
17 | O=C(/C=C/c1cccc(S(=O)(=O)Nc2ccccc2)c1)NO | 20.1% [at 57.1 µM] | 
18 | Cc1cc(Cl)ccc1COc1ccnn1-c1cc(C(=O)O)ccn1 | 0% | 
19 | CC(=O)NCC(=O)N1C2CCC1c1cc(Nc3ncc(C(F)(F)F)c(NC4CCC4)n3)ccc12 (centres undefined) | -17.3% | 
20 | COc1ccc(-c2ccc(-c3cn(C(=O)N4CCCCC4c4ccccc4)nn3)cc2)cc1 (centres undefined) | -8.95% | 

Row | Structure (SMILES) | activity change, negative = inhibition | Potency
21 | O=[N+]([O-])c1cccc2[nH]c(CNc3nc(N4CCOCC4)nc4c3ncn4-c3ccsc3)nc12 |  | 89.1 µM (active)
22 | CC(C)CC1NC(=O)C2CC3(O)c4ccccc4NC3N2C1=O (centres undefined) | -0.723% | 
23 | C/C(=C\CCC(C)CCO)C(=O)OC1(C)CCC2C(C(=O)O)=COC(OC3OC(CO)C(O)C(O)C3O)C21 (centres undefined) | 4.74% [at 57.1 µM] | 
24 | Cc1cc(Nc2ncc3cc(-c4c(Cl)cccc4Cl)c(=O)n(C)c3n2)ccc1F | -13.9% | 
25 | CC(=O)OC[C@@]12C(=O)C[C@@H](C)[C@]3(C[C@@H](c4ccoc4)O[C@H]3OC(C)=O)[C@H]1CCC[C@]21CO1 | 14.9% [at 57.1 µM] | 
26 | CC12CCC3c4ccc(OC5OC(C(=O)O)C(O)C(O)C5O)cc4CCC3C1CCC2O (centres undefined) | -9.04% | 
27 | COc1cc2ncnc(N3CCC(Oc4cnc5ccccc5n4)C3)c2cc1OC (centres undefined) | -0.933% | 
28 | COc1c(C)c(OCC(O)C(C)(C)O)cc2c1COC2=O (centres undefined) | 24.8% | 
29 | O=C(NCc1ccc(F)cc1)C(=O)c1c[nH]c2ccccc12 | 33.8% | 
30 | Cc1c(C(=O)N2CCOc3ccc(-c4ccc(N)nc4)cc3C2)ccc(S(C)(=O)=O)c1F | 12.5% | 
31 | C/C=C/C(O)C1OC(=O)CC1Nc1ccc(C(=O)O)cc1 (centres undefined) | -13.9% | 
32 | COc1cc(NC(=O)Nc2cccc(CNC(=O)O[C@H]3CCOC3)c2)ccc1-c1cnco1 | 5.49% | 
33 | CC1=CC(=O)CC(C)(CO)C1(O)/C=C/C(C)O[C@@H]1O[C@H](CO)[C@@H](O)[C@H](O)[C@H]1O (some centres undefined) | -9.23% [at 57.1 µM] | 
34 | C=CC(=O)Nc1cccc(Nc2nc(Nc3ccc(N4CCN(C(C)=O)CC4)cc3OC)ncc2C(F)(F)F)c1 | 35.9% | 
35 | CC1CCC2(C(=O)O)CCC3(C)C(=CCC4C5(C)CCC(OC(=O)/C=C/c6ccccc6)C(C)(C)C5CCC43C)C2C1C (centres undefined) | 7.28% [at 32.5 µM] | 
36 | CCOC(=O)C(CCc1ccccc1)NC1CSC(c2cccs2)CN(CC(=O)O)C1=O (centres undefined) | -1.01% | 
37 | C[C@@H]1O[C@@H](O[C@@H]2[C@@H](O)[C@H](O[C@H]3CC[C@@]4(C)C(CC[C@]5(C)C4CC=C4[C@@H]6CC(C)(C)CC[C@]6(C(=O)O[C@@H]6O[C@H](CO)[C@@H](O)[C@H](O)[C@H]6O)CC[C@]45C)C3(C)C)O[C@H](C(=O)O)[C@H]2O)[C@H](O)[C@H](O)[C@H]1O (some centres undefined) | 58% [at 32.5 µM] | 
38 | CC(C)C(C(=O)N(C)C(C)C(N)=O)N(C)C(=O)C1CCCN1C(=O)/C=C/C=C/C(O)C(C)O (centres undefined) | 20.5% [at 57.1 µM] | 
39 | CC(=O)NC1=NN(C(C)=O)C(C)(c2ccccc2)S1 (centres undefined) | 16.3% | 
